Unmarked numbers belong to inactive results. Records with an inconclusive call do not appear. Entries that show only a call come without a potency. The source made the active and inactive calls. Unless noted, calls come from the whole dose curve; as a rule, active = well fitted curve in the direction sought with a large enough effect in the repeat runs; inconclusive = weak or mixed curves; inactive = no such curve, though single readings can be large; an effect the other way counts as inactive or inconclusive.
Columns and labels:
[1] = qHTS assay to identify small molecule antagonists of the estrogen related receptor (ERR) signaling pathway from Tox21 library - cell viability counter screen (AID 1224834); note: nearly all actives have a fitted effect of over 30% in size; note: potency is the fitted concentration of half-maximal effect
Method in brief: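 Cytotoxicity of test substances is gauged in the same ERR cells used for the antagonist screen, after 17.5 h of compound treatment at 37 C, by CellTiter-Fluor fluorescence measured after 30 min.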

[2] = qHTS assay to identify small molecule agonists of the constitutive androstane receptor (CAR) signaling pathway - cell viability counter screen (AID 1224836); note: nearly all actives have a fitted effect of over 45% in size
Method in brief: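 Fluorescence from CellTiter-Fluor indicates live cells after 23 h exposure. The human hepatoma line expresses hCAR and a CYP2B6-2.2kb reporter. Incubation medium contains 0.75 uM PK11195 (final).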

[3] = qHTS assay to identify small molecule antagonists of the constitutive androstane receptor (CAR) signaling pathway - cell viability counter screen (AID 1224837); note: nearly all actives have a fitted effect of over 45% in size
Method in brief: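 Multiplexed cytotoxicity read-out for the CAR antagonist screen: double-stable HepG2-CYP2B6-hCAR cells co-treated with 50 nM CITCO (final) and compound over 15 concentrations, incubated 23 hr, then assessed by CellTiter-Fluor fluorescence.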

[4] = target: Nuclear receptor subfamily 1 group I member 3 (Homo sapiens) (UniProt Q14994); test: qHTS assay to identify small molecule antagonists of the constitutive androstane receptor (CAR) signaling pathway (AID 1224838); note: nearly all actives have a fitted effect of over 40% in size
Method in brief: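 Compounds were titrated across 15 concentrations onto HepG2 cells double-stably expressing hCAR and a CYP2B6-2.2kb reporter, together with 50 nM CITCO (final). After 24 h at 37 C, luciferase activity was measured by luminescence.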

[5] = target: Nuclear receptor subfamily 1 group I member 3 (Homo sapiens) (UniProt Q14994); test: qHTS assay to identify small molecule agonists of the constitutive androstane receptor (CAR) signaling pathway (AID 1224839); note: nearly all actives have a fitted effect of over 15% in size; note: potency is the fitted concentration of half-maximal effect;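 for activation: HepG2 cells stably carrying human CAR and a CYP2B6 luciferase reporter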
Method in brief: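 Stable hCAR/CYP2B6-2.2kb HepG2 line in DMEM with 10% FBS; compounds (15 concentrations) and 0.75 uM PK11195 final, 24 h at 37 C/5% CO2, then ONE-Glo luminescence after 30 min.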

[6] = qHTS assay to identify small molecule antagonists of the estrogen related receptor signaling pathway with the pleiotropic PPARgamma coactivator (PGC) from Tox21 10K library - cell viability counter screen (AID 1224840; active = well fitted cell-killing curve with a large enough effect in the repeat runs, not every such curve was filed as active; note: nearly all actives have a fitted effect of over 40% in size)
Method in brief: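 Step one, plate 2,000 PGC/ERR cells per well; step two, incubate 6 h at 37 C/5% CO2; step three, pin-transfer compounds; step four, incubate 17.5 h; step five, add CellTiter-Fluor and read fluorescence after 30 min.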

[7] = target: Thyrotropin receptor (Homo sapiens) (UniProt P16473); test: qHTS assay to identify small molecule agonists of the thyroid stimulating hormone receptor (TSHR) signaling pathway (AID 1224843; calls by dose curve; note: nearly all actives have a fitted effect of over 45% in size)
Method in brief: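 Steps: seed 800 TSHR-HEK293 cells per well; add test compound and hold 30 min at ambient temperature; dispense cAMP-d2 then anti-cAMP cryptate; incubate 1 h at ambient; measure fluorescence intensity.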

[8] = qHTS assay to identify small molecule agonists of the hypoxia (HIF-1) signaling pathway - cell viability counter screen (AID 1224844; calls by dose curve; note: nearly all actives have a fitted effect of over 50% in size; note: potency is the fitted concentration of half-maximal effect)
Method in brief: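 Tox21 10K compounds were added to HRE-bla ME-180 cells (0.5% dialyzed FBS) and incubated 17 hrs at 37C; ATP-based CellTiter-Glo luminescence then reported cell viability in the same wells.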

[9] = qHTS assay to identify small molecule agonists of H2AX (AID 1224845; active = well fitted activation curve with a large enough effect in the signal ratio in the repeat runs, not every such curve was filed as active; the % refers to the signal ratio)
Method in brief: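 Wild-type CHO-K1 cells, plated overnight, exposed 3hr at 37C to 15 concentrations (0.76% DMSO final). Lysed, then HTRF anti-pH2AX (S139) cryptate and anti-H2AX-d2 antibodies, 24 hr room temperature; 665/620 nm emission read.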

[10] = qHTS assay to identify small molecule agonists of H2AX - cell viability counter screen (AID 1224847; calls by dose curve; note: top concentration of the series differs between compounds; nearly all actives have a fitted effect of over 30% in size)
Method in brief: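 Viability of CHO-K1 (wild type) cells after 3 hr compound exposure was measured by CellTiter-Glo luminescence.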

[11] = qHTS RealTime-Glo MT Cell Viability Assay in HepG2 cells - 24 hour (AID 1224867); note: nearly all actives have a fitted effect of over 50% in size
Method in brief: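 Luminescence read-out: viable HepG2 cells reduce a prosubstrate to a NanoLuc substrate, giving a signal proportional to live cell number. Reads taken at 0, 8, 16, 24, 32 and 40 h of compound exposure at 37 C.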

[12] = A CellTox Green Cytotoxicity Assay to monitor cytotoxicity in HEK293 cells - 0 hour (AID 1224869); note: nearly all actives have a fitted effect of over 50% in size
Method in brief: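 Cytotoxicity was tracked continuously in HEK293 cells by a DNA-binding dye excluded from viable cells. Compounds were transferred in DMSO 5 h after seeding; fluorescence was recorded at intervals up to 40 h.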

[13] = qHTS assay to identify small molecule agonists of the hypoxia (HIF-1) signaling pathway (AID 1224846; active = well fitted activation curve with a large enough effect in the signal ratio in the repeat runs, not every such curve was filed as active; the % refers to the signal ratio)
Method in brief: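 Steps: seed ME-180 HRE-bla cells (2,000/well, 0.5% dialyzed FBS); incubate 5 hrs at 37C; pin-transfer compounds or DMSO; incubate 17 hrs; add LiveBLAzer B/G substrate CCF4-AM; measure reporter activation by FRET.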

[14] = qHTS RealTime-Glo MT Cell Viability Assay in HEK293 cells - 32 hour (AID 1224868); note: nearly all actives have a fitted effect of over 50% in size; note: potency is the fitted concentration of half-maximal effect
Method in brief: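 Nonlytic real-time viability readout: viable cells convert prosubstrate to NanoLuc substrate, giving luminescence proportional to live cell number. HEK293, 600 cells/well, compound added after 5 h, continuous culture at 37 C.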

[15] = qHTS RealTime-Glo MT Cell Viability Assay in HepG2 cells - 40 hour (AID 1224870); note: nearly all actives have a fitted effect of over 50% in size
Method in brief: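 HepG2 cells (600/well) mixed with RealTime-Glo MT reagent, settled 5 h at 37 C/5% CO2 before compound addition. Nonlytic NanoLuc luminescence from viable-cell prosubstrate reduction read repeatedly during 40 h treatment at 37 C.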

[16] = target: Luciferin 4-monooxygenase (Photinus pyralis) (UniProt P08659); test: qHTS assay to identify small molecule inhibitors of firefly luciferase (AID 1224835); note: nearly all actives have a fitted effect of over 25% in size
Method in brief: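 Biochemical qHTS: compounds run as interplate titrations against purified firefly enzyme, with D-luciferin and ATP each at its KM concentration. Light output recorded by CCD imaging.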

[17] = qHTS assay to identify small molecule antagonists of the estrogen related receptor signaling pathway with the pleiotropic PPARgamma coactivator (PGC) from Tox21 10K library (AID 1224841; call rule not given here)
Method in brief: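 Antagonism in this quantitative HTS is taken from loss of luciferase signal in PGC/ERR cells. Cells (2,000/well) are treated with compounds in DMSO after a 6 h settling period and read by One-Glo luminescence after 18 h.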

[18] = qHTS assay to identify small molecule agonists of the estrogen related receptor signaling pathway with the pleiotropic PPARgamma coactivator (PGC) from Tox21 10K library (AID 1224842); note: nearly all actives have a fitted effect of over 15% in size; note: potency is the fitted concentration of half-maximal effect
Method in brief: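 PGC/ERR reporter cell line, 2,000 cells per well, incubated 6 h at 37 C before 23 nL compound in DMSO was added. After 18 h at 37 C, One-Glo luminescence read following 30 min at room temperature.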

[19] = qHTS assay to identify small molecule antagonists of the estrogen related receptor (ERR) signaling pathway from Tox21 library (AID 1224848); note: nearly all actives have a fitted effect of over 50% in size; note: potency is the fitted concentration of half-maximal effect
Method in brief: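 Luminescent reporter read-out (ONE-Glo) from NTP's ERR cell line after 18 h treatment at 37 C with DMSO-dissolved Tox21 compounds; cells pre-plated 6 h beforehand at 2,000 per well.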

[20] = qHTS assay to identify small molecule agonists of the estrogen related receptor (ERR) signaling pathway from Tox21 library (AID 1224849; calls by dose curve; note: nearly all actives have a fitted effect of over 15% in size); details: ERR reporter cell line, ONE-Glo luciferase, 18 h; at 92.4 µM (top of the series) unless noted
Method in brief: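 Agonist signal is luciferase luminescence from an ERR reporter cell line treated 18 h at 37 C with DMSO-dissolved compounds, read 30 min after ONE-Glo addition at room temperature.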

Nuclear receptor subfamily 1 group I member 3 (Homo sapiens), sequence (Q14994 whole entry, looked up): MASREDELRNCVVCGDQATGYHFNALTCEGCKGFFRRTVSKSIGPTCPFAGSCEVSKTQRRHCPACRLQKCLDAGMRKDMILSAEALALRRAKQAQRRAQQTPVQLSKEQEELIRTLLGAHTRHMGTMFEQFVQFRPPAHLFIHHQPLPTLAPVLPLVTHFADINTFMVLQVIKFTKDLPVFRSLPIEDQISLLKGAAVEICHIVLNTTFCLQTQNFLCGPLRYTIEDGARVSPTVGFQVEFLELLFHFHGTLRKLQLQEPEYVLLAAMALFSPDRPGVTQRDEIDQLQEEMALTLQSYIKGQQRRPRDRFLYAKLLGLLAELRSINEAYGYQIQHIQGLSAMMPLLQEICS
Luciferin 4-monooxygenase (Photinus pyralis), sequence (P08659 whole entry, looked up): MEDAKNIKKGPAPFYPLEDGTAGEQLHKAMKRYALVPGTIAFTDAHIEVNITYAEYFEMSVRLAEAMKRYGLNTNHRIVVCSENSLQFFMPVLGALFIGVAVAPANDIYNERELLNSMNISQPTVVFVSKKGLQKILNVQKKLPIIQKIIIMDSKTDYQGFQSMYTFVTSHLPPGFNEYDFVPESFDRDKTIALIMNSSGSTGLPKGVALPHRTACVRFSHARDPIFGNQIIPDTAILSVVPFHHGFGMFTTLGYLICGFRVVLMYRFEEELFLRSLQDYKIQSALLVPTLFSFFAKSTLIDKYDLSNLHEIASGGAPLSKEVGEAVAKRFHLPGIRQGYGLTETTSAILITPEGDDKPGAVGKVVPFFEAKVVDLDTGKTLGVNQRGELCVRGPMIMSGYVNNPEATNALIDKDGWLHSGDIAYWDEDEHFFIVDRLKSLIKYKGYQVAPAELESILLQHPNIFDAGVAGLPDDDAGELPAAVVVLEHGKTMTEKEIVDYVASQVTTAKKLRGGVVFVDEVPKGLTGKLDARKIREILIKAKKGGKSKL
Thyrotropin receptor (Homo sapiens), sequence (P16473 whole entry, looked up): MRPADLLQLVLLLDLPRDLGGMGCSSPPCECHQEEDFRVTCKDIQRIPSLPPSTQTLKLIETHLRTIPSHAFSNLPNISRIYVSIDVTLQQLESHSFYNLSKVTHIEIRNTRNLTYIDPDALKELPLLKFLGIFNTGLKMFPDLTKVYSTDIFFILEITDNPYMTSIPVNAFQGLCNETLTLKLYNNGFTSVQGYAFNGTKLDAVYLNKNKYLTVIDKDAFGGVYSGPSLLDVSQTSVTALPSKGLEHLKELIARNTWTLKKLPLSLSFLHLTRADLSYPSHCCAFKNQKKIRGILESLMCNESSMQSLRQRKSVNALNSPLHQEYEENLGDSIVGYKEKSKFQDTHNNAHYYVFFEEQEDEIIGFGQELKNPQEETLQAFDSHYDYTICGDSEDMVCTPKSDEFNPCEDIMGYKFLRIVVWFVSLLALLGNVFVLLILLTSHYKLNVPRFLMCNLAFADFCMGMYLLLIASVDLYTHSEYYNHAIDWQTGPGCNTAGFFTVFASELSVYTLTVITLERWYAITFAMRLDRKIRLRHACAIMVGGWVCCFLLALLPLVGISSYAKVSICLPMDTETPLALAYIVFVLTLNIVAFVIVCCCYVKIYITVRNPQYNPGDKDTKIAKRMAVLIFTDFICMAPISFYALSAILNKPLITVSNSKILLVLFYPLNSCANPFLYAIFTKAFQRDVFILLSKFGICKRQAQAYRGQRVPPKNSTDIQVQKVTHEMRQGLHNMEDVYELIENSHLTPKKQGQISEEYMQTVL

Row | Structure (SMILES) | Potency [1] | outcome [2] | outcome [3] | Potency [4] | Potency [5] | outcome [6] | outcome [7] | Potency [8] | outcome [9] | Potency [10] | outcome [11] | Potency [12] | outcome [13] | Potency [14] | Potency [15] | Potency [16] | Potency [17] | Potency [18] | Potency [19] | activity change, positive = activation [20]
1 | CCN1CCCC1CNC(=O)c1cc(S(N)(=O)=O)ccc1OC (centres undefined) | inactive | inactive | inactive | inactive | inactive | inactive | inactive | 17.4 µM (active) | inactive | inactive | inactive | inactive |  |  |  |  |  |  |  | 
2 | CSc1nc(NC2CC2)nc(NC(C)(C)C)n1 | inactive | inactive | inactive | inactive | 17.2 µM (active) |  |  | inactive | inactive | inactive | inactive | inactive | inactive | 24.5 µM (active) | inactive |  |  |  |  | 
3 | COc1nc(C)nc(N)n1 | inactive | inactive |  |  |  | inactive | inactive | inactive | inactive | inactive |  | inactive | inactive | inactive | inactive | inactive |  |  |  | 
4 | Oc1ccc2c(c1)OC[C@@H](N1CCC(O)(c3ccc(F)cc3)CC1)[C@H]2O | inactive | inactive | inactive | inactive | 3.76 µM (active) | inactive |  | inactive | inactive | inactive | inactive | inactive |  | inactive |  |  | inactive | 4.73 µM (active) | inactive | 111% [at 42.5 µM] (active)
5 | CCCCCCCCCCCCCCC | inactive | inactive | inactive | inactive | inactive | inactive | inactive | inactive | inactive | inactive | inactive | inactive | inactive | inactive | inactive |  | inactive | inactive | inactive | 4.59%
6 | CCCCNc1ccccc1 | inactive | inactive |  |  | inactive |  | inactive | inactive |  |  | inactive | inactive | inactive | inactive | inactive | inactive |  |  |  | 
7 | CCCCCCCCN(C)CCCCCCCC | inactive | inactive | inactive | inactive | inactive | inactive | inactive |  | inactive | inactive |  | inactive | inactive | inactive | inactive |  | inactive | inactive | inactive | 18.3%
8 | c1cc(CN2CCCCC2)cc(OCCCNc2nc3ccccc3s2)c1 | 29.8 µM (active) |  |  |  | inactive | inactive | inactive | inactive | inactive |  |  | inactive | inactive | 9.52 µM (active) |  | inactive | inactive | inactive | 23.7 µM (active) | -31.8% [at 42.5 µM]

— PubChem BioAssay (Tox21)
